Measurements reported in the supplement of paper PMC11732987, “Enantioselective OTUD7B fragment discovery through chemoproteomics screening and high-throughput optimisation” (Communications Chemistry, 2025).
Values without a mark were called inactive.

Columns and labels:
Experiment in all cases: log2 ratio of Biotin-Ahx-Ub-VS probe labelling (fragment/DMSO); higher = less target engagement (more negative = stronger competition), active = hit call of the paper (q ≤ 0.05, log2 ratio ≤ -1)
Conditions in all cases: compound concentration: 200 uM; treatment time: 3 h
USP42 = biological target: T1, USP42 (UniProt Q9H9J4)
T1 sequence (whole entry): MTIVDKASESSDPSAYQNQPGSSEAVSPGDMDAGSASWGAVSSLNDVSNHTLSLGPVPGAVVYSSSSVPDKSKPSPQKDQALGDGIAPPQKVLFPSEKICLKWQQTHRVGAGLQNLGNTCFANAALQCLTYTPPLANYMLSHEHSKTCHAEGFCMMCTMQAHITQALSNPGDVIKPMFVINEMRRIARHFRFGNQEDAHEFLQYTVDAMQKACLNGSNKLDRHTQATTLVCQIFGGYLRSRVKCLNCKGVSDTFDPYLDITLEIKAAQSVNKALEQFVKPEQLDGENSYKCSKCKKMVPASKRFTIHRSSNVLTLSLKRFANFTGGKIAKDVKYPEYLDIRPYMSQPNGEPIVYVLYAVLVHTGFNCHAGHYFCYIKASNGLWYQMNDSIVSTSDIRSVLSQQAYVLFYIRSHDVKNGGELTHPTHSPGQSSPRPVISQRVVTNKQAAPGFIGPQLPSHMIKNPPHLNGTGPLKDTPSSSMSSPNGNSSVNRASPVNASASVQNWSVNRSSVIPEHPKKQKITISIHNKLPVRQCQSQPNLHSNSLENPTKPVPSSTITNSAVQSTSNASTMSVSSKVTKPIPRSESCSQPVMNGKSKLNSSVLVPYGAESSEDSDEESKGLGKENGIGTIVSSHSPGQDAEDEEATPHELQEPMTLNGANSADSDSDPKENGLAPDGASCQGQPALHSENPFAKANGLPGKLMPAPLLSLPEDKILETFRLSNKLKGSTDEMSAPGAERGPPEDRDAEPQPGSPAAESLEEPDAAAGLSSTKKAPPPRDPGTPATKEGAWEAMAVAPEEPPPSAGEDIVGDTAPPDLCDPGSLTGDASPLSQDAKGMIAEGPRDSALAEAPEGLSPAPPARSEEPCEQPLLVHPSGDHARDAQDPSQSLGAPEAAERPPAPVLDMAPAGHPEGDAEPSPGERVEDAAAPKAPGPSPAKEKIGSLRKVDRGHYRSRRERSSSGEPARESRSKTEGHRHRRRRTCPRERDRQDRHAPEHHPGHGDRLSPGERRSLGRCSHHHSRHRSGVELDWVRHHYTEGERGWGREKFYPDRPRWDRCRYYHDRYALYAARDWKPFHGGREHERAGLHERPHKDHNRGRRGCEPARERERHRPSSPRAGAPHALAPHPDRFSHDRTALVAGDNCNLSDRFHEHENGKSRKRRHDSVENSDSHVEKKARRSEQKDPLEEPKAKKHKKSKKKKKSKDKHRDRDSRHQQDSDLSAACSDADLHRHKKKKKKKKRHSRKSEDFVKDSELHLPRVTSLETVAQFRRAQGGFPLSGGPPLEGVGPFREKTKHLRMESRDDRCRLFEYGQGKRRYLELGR
In short: (§1)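 Labelled DUBs were enriched with NeutrAvidin, digested with LysC and trypsin, and run by diaPASEF LC-MS/MS. The labelling used Biotin-Ahx-Ub-VS at 0.5 µM final for 1 h on HEK293T lysate (495 µg per sample) previously treated in triplicate with fragment at 200 µM or vehicle for 3 h. Values are average log2 fragment/vehicle ratios by unpaired t-test on global-median-normalised Spectronaut quantities of proteins with ≥2 unique peptides.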

USP46 = USP46 (UniProt P62068)
In short: as §1

USP47 = biological target: T2, USP47 (UniProt Q96K76)
T2 sequence (whole entry): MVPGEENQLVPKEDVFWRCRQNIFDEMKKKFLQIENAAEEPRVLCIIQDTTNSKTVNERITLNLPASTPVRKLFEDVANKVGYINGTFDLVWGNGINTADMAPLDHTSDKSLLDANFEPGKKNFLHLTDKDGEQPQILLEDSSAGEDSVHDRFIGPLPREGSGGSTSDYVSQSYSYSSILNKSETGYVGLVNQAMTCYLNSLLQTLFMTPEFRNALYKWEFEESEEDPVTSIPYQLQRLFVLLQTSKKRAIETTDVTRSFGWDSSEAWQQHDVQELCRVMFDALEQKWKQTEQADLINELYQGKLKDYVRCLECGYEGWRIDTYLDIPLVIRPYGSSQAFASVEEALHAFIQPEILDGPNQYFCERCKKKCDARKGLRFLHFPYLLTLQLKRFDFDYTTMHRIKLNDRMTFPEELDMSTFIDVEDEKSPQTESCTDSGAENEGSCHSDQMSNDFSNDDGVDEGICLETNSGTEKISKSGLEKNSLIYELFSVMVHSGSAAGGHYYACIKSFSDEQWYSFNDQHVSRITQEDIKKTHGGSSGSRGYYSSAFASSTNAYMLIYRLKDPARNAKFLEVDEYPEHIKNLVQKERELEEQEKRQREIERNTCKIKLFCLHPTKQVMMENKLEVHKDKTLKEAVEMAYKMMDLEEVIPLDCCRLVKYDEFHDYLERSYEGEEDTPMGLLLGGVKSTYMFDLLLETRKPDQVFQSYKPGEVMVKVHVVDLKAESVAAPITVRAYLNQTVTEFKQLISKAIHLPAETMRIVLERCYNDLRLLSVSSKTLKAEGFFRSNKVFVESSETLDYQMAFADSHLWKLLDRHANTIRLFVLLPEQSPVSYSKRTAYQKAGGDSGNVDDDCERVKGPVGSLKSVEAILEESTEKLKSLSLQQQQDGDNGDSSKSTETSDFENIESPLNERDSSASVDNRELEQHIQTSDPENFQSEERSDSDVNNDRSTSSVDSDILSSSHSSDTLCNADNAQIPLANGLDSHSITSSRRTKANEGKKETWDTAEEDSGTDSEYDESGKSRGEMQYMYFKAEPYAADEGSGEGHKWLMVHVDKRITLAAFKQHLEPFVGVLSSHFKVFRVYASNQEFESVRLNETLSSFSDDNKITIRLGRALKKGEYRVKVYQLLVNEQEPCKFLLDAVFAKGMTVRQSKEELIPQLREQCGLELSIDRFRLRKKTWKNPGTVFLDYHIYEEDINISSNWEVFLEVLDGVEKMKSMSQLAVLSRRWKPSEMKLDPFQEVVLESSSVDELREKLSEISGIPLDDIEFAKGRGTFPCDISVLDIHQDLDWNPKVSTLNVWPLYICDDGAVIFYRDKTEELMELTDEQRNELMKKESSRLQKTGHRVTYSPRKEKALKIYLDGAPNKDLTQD
In short: as §1

USP48 = biological target: T3, USP48 (UniProt Q86UV5)
T3 sequence (whole entry): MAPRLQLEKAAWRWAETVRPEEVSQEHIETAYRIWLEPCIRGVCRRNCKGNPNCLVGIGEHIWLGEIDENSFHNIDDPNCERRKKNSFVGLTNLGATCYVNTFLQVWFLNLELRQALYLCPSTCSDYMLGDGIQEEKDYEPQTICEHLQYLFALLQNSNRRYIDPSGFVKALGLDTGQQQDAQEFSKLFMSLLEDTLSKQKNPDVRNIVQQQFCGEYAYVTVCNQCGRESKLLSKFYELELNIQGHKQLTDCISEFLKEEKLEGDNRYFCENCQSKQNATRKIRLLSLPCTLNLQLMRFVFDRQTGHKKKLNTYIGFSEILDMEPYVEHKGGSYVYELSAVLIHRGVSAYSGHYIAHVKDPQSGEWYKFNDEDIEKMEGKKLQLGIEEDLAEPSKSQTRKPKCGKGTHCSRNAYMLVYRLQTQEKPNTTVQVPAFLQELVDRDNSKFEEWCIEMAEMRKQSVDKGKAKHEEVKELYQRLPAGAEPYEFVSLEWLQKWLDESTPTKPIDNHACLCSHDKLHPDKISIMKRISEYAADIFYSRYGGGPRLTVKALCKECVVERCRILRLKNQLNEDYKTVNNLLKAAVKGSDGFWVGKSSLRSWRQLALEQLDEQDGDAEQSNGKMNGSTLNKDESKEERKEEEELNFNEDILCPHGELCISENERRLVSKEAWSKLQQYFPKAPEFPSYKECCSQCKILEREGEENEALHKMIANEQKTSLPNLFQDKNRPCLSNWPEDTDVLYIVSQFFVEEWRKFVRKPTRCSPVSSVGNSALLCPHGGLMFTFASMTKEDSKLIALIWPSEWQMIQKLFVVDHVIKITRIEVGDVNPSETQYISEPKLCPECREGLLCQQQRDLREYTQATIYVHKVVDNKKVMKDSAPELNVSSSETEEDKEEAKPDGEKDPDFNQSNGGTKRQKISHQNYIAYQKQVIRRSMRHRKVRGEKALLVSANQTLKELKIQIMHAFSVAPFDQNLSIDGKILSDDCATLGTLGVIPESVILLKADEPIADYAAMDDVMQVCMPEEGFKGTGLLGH
In short: as §1

USP5 = biological target: T4, USP5 (UniProt P45974)
T4 sequence (whole entry): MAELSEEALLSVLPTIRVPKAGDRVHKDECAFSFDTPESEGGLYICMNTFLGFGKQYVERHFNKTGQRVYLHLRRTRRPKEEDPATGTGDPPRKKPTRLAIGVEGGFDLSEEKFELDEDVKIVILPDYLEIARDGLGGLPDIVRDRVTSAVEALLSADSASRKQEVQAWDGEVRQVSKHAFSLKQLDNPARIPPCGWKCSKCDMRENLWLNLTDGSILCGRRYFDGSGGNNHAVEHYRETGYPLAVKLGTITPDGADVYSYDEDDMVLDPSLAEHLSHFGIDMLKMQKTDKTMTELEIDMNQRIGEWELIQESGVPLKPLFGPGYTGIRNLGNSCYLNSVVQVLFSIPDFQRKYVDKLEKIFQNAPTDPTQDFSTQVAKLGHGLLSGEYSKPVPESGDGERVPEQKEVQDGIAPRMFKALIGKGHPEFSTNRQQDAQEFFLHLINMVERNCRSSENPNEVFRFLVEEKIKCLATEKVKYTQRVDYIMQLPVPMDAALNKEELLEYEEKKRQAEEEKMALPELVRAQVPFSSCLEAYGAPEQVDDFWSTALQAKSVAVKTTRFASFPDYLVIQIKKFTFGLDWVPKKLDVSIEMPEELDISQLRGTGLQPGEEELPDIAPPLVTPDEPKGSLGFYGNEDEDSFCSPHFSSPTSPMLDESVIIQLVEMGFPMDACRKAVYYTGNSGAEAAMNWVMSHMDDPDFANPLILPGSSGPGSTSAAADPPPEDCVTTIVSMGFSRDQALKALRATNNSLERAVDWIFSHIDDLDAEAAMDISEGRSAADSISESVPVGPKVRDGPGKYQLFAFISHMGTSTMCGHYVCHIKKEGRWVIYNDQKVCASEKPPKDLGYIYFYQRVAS
In short: as §1

USP54 = USP54 (UniProt Q70EL1)
In short: as §1

USP7 = USP7 (UniProt Q93009)
In short: as §1

USP8 = biological target: T5, USP8 (UniProt P40818)
T5 sequence (whole entry): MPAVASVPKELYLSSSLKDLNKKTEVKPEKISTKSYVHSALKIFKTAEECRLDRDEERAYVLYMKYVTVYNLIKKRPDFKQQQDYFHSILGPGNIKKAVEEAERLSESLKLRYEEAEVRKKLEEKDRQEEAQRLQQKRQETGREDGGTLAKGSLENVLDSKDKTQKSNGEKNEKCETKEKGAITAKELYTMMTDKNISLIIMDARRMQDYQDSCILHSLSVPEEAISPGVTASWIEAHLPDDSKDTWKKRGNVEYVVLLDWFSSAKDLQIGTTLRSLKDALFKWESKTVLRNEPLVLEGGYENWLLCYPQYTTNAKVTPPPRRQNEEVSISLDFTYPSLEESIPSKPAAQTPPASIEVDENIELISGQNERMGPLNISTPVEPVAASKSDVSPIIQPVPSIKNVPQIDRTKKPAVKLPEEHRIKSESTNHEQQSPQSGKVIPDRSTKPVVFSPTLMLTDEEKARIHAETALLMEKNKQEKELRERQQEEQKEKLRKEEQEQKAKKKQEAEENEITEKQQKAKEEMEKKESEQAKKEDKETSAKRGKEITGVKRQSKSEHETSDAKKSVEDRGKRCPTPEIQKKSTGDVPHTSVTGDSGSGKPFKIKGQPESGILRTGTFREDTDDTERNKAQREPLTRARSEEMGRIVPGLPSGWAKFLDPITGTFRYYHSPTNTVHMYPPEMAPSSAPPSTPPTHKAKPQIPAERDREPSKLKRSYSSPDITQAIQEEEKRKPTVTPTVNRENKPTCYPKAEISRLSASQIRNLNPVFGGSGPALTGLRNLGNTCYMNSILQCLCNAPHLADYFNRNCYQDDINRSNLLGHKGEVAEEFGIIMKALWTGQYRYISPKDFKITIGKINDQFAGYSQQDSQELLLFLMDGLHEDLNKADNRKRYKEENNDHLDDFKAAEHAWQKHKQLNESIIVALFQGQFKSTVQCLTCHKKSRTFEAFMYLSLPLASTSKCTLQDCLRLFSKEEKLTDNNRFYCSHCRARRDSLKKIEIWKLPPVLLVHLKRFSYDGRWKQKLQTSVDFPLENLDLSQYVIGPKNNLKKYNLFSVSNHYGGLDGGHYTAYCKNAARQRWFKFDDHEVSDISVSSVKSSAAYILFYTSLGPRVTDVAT
In short: as §1

USP9X = USP9X (UniProt Q93008)
In short: as §1

UniProt O00487 = biological target: UniProt O00487
In short: as §1

USP9X, sequence (Q93008 whole entry): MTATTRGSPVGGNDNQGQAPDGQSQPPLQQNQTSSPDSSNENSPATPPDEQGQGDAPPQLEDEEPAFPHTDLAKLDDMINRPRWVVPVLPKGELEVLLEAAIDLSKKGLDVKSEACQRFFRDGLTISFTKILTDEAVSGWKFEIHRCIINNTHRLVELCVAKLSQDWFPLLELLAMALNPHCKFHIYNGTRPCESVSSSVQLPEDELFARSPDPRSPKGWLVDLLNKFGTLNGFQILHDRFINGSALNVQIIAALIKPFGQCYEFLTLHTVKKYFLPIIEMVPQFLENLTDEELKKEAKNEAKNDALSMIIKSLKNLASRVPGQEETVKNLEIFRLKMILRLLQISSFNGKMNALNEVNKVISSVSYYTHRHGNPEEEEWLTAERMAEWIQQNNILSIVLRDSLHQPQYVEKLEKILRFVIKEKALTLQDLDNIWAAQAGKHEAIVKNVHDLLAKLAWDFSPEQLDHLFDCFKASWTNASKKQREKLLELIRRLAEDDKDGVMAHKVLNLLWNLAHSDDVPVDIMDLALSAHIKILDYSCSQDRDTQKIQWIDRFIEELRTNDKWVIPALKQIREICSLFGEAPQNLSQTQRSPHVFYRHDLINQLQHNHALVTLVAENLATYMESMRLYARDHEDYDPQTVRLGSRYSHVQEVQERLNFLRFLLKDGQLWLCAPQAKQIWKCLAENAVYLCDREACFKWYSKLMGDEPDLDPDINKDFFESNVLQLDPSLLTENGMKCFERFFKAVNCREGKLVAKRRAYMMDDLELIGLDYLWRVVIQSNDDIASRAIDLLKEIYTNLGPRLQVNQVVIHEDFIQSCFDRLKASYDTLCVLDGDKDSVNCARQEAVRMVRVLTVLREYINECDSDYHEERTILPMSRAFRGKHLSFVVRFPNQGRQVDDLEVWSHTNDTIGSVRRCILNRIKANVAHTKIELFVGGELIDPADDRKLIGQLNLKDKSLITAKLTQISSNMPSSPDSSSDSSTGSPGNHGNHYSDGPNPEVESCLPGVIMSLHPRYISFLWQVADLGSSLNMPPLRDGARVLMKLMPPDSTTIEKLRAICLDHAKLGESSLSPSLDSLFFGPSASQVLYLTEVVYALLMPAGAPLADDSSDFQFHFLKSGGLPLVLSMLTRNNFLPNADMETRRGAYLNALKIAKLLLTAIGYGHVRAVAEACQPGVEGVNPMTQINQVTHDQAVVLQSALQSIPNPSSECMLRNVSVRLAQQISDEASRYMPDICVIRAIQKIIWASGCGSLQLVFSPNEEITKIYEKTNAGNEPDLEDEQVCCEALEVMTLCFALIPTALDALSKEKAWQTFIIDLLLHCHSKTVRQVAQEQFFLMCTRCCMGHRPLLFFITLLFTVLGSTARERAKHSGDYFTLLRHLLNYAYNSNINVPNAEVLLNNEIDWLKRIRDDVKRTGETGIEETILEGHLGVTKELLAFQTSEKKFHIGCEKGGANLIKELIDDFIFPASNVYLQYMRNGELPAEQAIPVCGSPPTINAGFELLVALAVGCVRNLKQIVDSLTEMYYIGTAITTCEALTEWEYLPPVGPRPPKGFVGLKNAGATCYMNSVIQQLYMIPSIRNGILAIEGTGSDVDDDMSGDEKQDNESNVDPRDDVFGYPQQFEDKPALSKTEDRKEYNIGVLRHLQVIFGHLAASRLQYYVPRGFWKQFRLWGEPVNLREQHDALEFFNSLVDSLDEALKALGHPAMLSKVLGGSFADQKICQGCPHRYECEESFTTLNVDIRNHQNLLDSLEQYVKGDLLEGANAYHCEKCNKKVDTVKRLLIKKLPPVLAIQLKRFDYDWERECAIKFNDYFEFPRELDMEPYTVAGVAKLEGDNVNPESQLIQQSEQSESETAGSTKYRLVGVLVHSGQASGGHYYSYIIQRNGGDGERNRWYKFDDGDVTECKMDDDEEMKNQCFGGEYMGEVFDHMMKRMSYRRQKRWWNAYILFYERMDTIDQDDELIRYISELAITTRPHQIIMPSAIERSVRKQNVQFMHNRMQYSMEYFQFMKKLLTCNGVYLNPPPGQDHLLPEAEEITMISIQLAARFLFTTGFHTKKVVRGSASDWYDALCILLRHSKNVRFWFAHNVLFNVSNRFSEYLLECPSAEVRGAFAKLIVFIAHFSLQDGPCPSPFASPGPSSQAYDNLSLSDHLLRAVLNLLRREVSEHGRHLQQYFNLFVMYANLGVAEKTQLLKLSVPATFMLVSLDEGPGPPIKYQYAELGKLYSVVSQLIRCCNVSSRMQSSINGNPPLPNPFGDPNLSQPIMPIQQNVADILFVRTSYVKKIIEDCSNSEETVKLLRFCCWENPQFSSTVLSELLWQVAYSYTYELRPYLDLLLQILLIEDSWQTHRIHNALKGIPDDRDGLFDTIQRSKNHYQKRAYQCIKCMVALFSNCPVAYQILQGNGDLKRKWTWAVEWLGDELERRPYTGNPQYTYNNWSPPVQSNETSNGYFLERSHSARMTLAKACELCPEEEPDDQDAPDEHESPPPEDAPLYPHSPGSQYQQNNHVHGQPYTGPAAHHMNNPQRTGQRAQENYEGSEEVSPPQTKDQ
USP46, sequence (P62068 whole entry): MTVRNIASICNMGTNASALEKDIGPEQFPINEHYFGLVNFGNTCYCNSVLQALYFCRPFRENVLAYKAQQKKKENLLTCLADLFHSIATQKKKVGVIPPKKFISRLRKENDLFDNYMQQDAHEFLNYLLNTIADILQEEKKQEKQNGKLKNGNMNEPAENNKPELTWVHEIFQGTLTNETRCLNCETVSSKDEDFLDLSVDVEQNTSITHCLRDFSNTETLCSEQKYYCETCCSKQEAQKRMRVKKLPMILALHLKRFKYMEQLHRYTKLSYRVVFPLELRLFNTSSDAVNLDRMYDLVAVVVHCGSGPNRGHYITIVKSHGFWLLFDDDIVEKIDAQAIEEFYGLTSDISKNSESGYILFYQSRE
USP54, sequence (Q70EL1 whole entry): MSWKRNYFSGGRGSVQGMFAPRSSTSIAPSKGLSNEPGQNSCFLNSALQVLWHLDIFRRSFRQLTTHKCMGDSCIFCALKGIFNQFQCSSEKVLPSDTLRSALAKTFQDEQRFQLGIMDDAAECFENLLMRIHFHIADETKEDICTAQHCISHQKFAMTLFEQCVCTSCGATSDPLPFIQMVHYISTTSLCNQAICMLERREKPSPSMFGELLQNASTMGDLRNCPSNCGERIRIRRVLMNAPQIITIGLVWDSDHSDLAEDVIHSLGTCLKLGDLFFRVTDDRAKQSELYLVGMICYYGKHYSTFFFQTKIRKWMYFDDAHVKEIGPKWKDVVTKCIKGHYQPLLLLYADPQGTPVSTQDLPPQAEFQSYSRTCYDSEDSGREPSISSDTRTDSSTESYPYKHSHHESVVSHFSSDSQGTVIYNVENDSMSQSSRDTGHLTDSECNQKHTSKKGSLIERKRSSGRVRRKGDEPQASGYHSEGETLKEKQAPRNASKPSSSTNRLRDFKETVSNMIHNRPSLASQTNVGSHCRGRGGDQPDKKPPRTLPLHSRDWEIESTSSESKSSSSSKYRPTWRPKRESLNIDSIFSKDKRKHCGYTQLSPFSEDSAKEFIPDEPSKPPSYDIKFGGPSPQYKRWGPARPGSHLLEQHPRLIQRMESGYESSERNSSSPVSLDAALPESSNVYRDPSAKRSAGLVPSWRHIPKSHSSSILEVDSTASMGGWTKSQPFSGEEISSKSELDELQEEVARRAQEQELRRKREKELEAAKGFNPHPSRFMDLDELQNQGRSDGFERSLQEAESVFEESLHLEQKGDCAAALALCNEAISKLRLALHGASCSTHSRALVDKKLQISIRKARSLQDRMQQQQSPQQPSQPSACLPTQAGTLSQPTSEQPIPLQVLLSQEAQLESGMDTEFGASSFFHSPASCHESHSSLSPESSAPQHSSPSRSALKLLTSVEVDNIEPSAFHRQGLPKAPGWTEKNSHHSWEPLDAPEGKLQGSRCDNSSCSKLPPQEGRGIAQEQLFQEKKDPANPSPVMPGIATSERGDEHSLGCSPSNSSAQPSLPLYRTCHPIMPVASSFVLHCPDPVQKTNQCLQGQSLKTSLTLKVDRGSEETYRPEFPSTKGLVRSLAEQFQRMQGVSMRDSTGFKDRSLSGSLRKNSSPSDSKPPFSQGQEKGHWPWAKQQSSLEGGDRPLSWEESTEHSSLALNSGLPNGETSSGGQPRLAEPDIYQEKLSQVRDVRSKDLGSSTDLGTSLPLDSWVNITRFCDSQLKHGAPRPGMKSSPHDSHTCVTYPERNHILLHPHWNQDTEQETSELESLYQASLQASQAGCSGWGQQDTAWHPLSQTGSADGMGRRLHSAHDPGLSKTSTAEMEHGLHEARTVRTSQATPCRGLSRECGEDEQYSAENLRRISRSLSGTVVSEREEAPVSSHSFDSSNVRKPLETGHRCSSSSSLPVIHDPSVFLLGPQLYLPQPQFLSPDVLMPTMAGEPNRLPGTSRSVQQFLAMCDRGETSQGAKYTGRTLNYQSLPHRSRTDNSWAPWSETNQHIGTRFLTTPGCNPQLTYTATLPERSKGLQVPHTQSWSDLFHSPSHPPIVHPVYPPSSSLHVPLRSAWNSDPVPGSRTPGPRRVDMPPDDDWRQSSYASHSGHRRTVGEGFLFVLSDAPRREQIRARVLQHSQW
UniProt O00487, sequence (O00487 whole entry): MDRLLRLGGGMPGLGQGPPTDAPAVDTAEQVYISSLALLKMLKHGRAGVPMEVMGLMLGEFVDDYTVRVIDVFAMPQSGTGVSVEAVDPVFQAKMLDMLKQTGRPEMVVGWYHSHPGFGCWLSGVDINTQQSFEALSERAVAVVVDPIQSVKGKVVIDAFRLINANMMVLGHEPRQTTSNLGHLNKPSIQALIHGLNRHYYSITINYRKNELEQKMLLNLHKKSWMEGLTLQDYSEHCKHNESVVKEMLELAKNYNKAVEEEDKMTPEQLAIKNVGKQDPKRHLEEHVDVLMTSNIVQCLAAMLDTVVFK

Row | Structure (SMILES) | log2 ratio of Biotin-Ahx-Ub-VS probe labelling (USP42) | log2 ratio of Biotin-Ahx-Ub-VS probe labelling (USP46) | log2 ratio of Biotin-Ahx-Ub-VS probe labelling (USP47) | log2 ratio of Biotin-Ahx-Ub-VS probe labelling (USP48) | log2 ratio of Biotin-Ahx-Ub-VS probe labelling (USP5) | log2 ratio of Biotin-Ahx-Ub-VS probe labelling (USP54) | log2 ratio of Biotin-Ahx-Ub-VS probe labelling (USP7) | log2 ratio of Biotin-Ahx-Ub-VS probe labelling (USP8) | log2 ratio of Biotin-Ahx-Ub-VS probe labelling (USP9X) | log2 ratio of Biotin-Ahx-Ub-VS probe labelling (UniProt O00487)
1 | Cn1cc(CN(Cc2ccc(Cl)cc2)C(=O)CCl)cn1 | 0.553 | -0.635 | -1.45 (active) | -0.598 | 0.00584 | -0.648 | -3.08 (active) | 0.0316 | -0.441 | 0.0261
2 | Cl.Cn1nccc1C(NC(=O)CCl)c1ccccc1 (stereo not given) | 0.0316 | 0.114 | -1.1 (active) | -0.11 | 0.239 | 0.34 | -0.284 | -0.582 | -0.0773 | -0.0868
3 | O=C(CCl)N1CCC[C@@H]1c1ccon1 | 0.00575 | -0.0791 | -0.264 | -0.779 | -0.0234 | 0.591 | -0.78 | -0.331 | -0.32 | -0.227
4 | CC(=O)Nc1ccc(NC(=O)CCl)cc1 | 0.329 | -0.0429 | -0.31 | -0.256 | -0.0185 | 0.408 | -0.267 | -0.236 | -0.118 | -0.167
